This is one part of the list. How many sequences the whole screen found active is unknown.
Target: furin, P09958
Experiment: furin cleavage Z-score vs untreated control; higher = more cleavage, active = 3.5 or more, inactive = 1 or less, 8 variable residues between constant flanks
How it was run: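 Magnetic beads held 8-mer peptides by the N-terminus, each fused to a cDNA oligonucleotide, and purified furin was added for 7.5, 15 or 30 min. Released DNA was sequenced after PCR adapter tagging. The cleavage Z-score is the log count relative to furin-free reactions, lowess-adjusted and divided by median absolute deviation.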
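Also: purified furin at 1:10 enzyme:substrate in 50 mM HEPES pH 7.5.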

Chain of furin, P09958 (P09958 whole entry): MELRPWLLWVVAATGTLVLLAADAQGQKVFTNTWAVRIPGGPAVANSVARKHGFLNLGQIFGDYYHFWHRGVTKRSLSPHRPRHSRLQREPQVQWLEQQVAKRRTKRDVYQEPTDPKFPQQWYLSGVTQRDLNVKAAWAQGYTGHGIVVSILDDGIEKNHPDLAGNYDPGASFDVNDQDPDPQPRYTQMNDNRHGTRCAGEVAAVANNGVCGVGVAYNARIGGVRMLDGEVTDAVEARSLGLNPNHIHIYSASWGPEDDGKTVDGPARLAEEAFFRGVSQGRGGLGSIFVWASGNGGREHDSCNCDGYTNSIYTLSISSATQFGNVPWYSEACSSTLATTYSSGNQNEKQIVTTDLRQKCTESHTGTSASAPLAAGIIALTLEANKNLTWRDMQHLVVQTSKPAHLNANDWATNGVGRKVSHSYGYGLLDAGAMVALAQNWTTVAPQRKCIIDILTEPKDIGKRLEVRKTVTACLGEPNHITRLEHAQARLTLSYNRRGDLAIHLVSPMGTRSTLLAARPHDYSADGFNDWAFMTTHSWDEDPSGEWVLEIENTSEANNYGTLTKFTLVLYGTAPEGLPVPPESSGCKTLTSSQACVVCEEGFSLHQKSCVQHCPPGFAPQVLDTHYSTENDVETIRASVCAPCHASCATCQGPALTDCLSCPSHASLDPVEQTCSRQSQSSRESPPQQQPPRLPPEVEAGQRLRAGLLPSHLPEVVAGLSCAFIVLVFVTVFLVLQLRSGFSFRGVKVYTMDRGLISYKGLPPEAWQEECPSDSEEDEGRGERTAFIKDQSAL

Row | Sequence | furin cleavage Z-score (7.5 min) | furin cleavage Z-score (15 min) | furin cleavage Z-score (30 min)
1 | CAEVVTSTHVAGNASASA [HC2235] | -0.582 (inactive) | 0.167 (inactive) | -1.55 (inactive)
2 | CAVCGDDLVVAGNASASA [HC1528] | -2.27 (inactive) | -1.44 (inactive) | -0.381 (inactive)
3 | CADLVVICESAGNASASA [HC1530] | 0.357 (inactive) | -1.48 (inactive) | 1.02
4 | CAPPGSVTVPAGNASASA [HC836] | 0.584 (inactive) | 0.308 (inactive) | -0.638 (inactive)
5 | CAKVVTSTWVAGNASASA [HC2154] | -1.02 (inactive) | 1.09 | -1.67 (inactive)
6 | CATTPCMGSWAGNASASA [HC68] | 1.12 | 0.786 (inactive) | -0.593 (inactive)
7 | CATTPCWGSWAGNASASA [HC67] | 0.261 (inactive) | 1.14 | 1.23
8 | CATTPCIGSWAGNASASA [HC65] | 0.499 (inactive) | 3.77 (active) | 2
9 | CAEKRRSADIAGNASASA [FS-2630] | -0.771 (inactive) | -1.51 (inactive) | -0.666 (inactive)
10 | CAGPGEGAVQAGNASASA [HC1114] | -0.225 (inactive) | -1.41 (inactive) | -1.21 (inactive)
11 | CAEKTRHARQAGNASASA [FS-1520] | 8.09 (active) | 8.28 (active) | 7.03 (active)
12 | CAAGVAGALVAGNASASA [HC1089] | -0.652 (inactive) | -0.752 (inactive) | 0.946 (inactive)
13 | CAAMGRGKRQAGNASASA [FS-1184] | 9.02 (active) | 8.89 (active) | 8.8 (active)
14 | CAALDRTKRQAGNASASA [FS-579] | 11.8 (active) | 12.8 (active) | 11 (active)
15 | CASDSRHSRQAGNASASA [FS-1612] | 0.00727 (inactive) | 0.0993 (inactive) | 0.17 (inactive)
16 | CAGKSRNKRQAGNASASA [FS-243] | 10.4 (active) | 10.6 (active) | 10.1 (active)
17 | CAHIDAHFLSAGNASASA [HC944] | -0.528 (inactive) | -1.68 (inactive) | -0.674 (inactive)
18 | CAGCSFSIFLAGNASASA [HC246] | -1.55 (inactive) | -1.86 (inactive) | 0.305 (inactive)
19 | CAEVMTSTWVAGNASASA [HC2186] | -0.944 (inactive) | -0.894 (inactive) | -0.0736 (inactive)
20 | CALDQAETAGAGNASASA [HC827] | 0.305 (inactive) | 0.588 (inactive) | 0.353 (inactive)
21 | CAEVGCHRPSAGNASASA [HC2356] | 0.279 (inactive) | 0.829 (inactive) | 0.483 (inactive)
22 | CAALVTPCAAAGNASASA [HC1375] | -0.826 (inactive) | -0.333 (inactive) | -1.48 (inactive)
23 | CATIPCSGSWAGNASASA [HC1844] | -0.402 (inactive) | -1.52 (inactive) | -0.285 (inactive)
24 | CAFTSRFKRQAGNASASA [FS-420] | 10.7 (active) | 10.3 (active) | 8.02 (active)
25 | CAGKSRRKRQAGNASASA [FS-1328] | 11.6 (active) | 12.5 (active) | 8.34 (active)
26 | CAVSVRRKRQAGNASASA [FS-516] | 11.2 (active) | 12.2 (active) | 9.86 (active)
27 | CAPRLRRKRQAGNASASA [FS-1243] | 10.3 (active) | 9.75 (active) | 8.73 (active)
28 | CAGKKRRPVKAGNASASA [DV1] | 0.52 (inactive) | 1.23 | 0.39 (inactive)
29 | CASPSVRKRQAGNASASA [FS-1084] | 1.65 | 1.54 | 0.547 (inactive)

— the supplement of paper PMC3545927
